From PubChem BioAssay AID588342 (National Center for Advancing Translational Sciences (NCATS), 2011)
About 25,000 (6.9%) of roughly 360,000 compounds were called active. Entries that show only a call come without a potency. Not shown: some 9% with an inconclusive outcome. Calls follow the shape of the dose curve; as a rule, active = well fitted inhibition curve with a large enough effect; inconclusive = small, poorly fitted or top-dose-only effect; inactive = flat fitted curve, though single readings scatter. The sample as a whole holds a higher share of actives than the screen did.
Also: nearly all actives have a fitted effect of over 55% in size.
Potency is read from the fitted curve at half-maximal effect.

Each compound was assayed against Luciferin 4-monooxygenase (Photinus pyralis) (UniProt P08659) (assay: qHTS profiling assay for firefly luciferase inhibitor/activator using purifed enzyme and Km concentrations of substrates (counterscreen for miR-21 project)). Details: purified FLuc, luminescence inhibition; series mostly up to 57.5 µM.
Sequence of Luciferin 4-monooxygenase (Photinus pyralis) (P08659 whole entry, looked up): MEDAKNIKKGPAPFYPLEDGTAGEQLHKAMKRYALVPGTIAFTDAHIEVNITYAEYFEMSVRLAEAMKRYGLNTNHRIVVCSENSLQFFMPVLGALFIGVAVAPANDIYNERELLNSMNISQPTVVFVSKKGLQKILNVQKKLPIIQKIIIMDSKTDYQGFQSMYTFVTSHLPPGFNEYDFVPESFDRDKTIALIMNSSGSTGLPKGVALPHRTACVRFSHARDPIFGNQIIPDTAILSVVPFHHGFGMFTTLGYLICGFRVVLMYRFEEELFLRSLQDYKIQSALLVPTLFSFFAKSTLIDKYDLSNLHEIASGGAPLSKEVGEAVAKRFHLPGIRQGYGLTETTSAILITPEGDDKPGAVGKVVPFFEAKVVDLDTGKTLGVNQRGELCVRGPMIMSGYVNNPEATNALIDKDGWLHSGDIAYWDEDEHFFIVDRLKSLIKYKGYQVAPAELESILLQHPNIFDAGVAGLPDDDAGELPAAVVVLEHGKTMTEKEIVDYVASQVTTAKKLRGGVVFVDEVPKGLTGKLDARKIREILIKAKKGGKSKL
Procedure, shortened: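 Purified P. pyralis luciferase (10nM final) with 10uM D-luciferin and 10uM ATP (Km levels) in 50mM Tris acetate pH 7.5, 10mM Mg acetate, 0.01% Tween-20, 0.05% BSA; qHTS 6-point titration, ~60 µM downward; luminescence read.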
In the case of `CC(C)CNC(=O)C(=O)NCc1ccccc1`, the Potency is reported as “inactive”.
For `Cc1ccccc1Nc1nn2c(=O)c3ccc(C(=O)NCCc4ccc(Cl)cc4)cc3nc2s1`, the Potency was “inactive”.
For `Brc1cc(Br)c(Oc2cc(Br)c(Br)cc2Br)cc1Br`, the Potency was “inactive”.
`Cc1ccc(-c2cc(N)n(Cc3cccc(Cl)c3)n2)cc1` was tested, and the Potency was “inactive”.
With `Cc1cc(CO)nn1-c1ccc([N+](=O)[O-])cc1` the Potency was “inactive”.
For `CCCCN=C1C([N+](=O)[O-])=CC=C2C1=NC1(CCCCC1)N2O`, the Potency was “inactive”.
For `CS(=O)(=O)N1CCc2nc(-c3ccccc3)sc2C1`, the Potency was 9.53 µM (active).
With `COc1cccc(CNC(=O)c2ccc3c(c2)N(Cc2ccc(C(F)(F)F)cc2)C(=O)c2ccccc2S3)c1OC` the Potency was “inactive”.
With `COc1ccc(C(=O)N[C@H](C(=O)NCc2ccccc2)C(C)C)cc1` the Potency was “inactive”.
With `CCc1ccc(NC2Nc3cc(C)nn3S2)cc1` (centres undefined) the Potency was 4.78 µM (active).
With `Cc1ccc(Nc2c(-c3ccc(Cl)cc3)nc3sccn23)c(C)c1` the Potency was “inactive”.
For `Cn1nc(-c2ccccc2)c2cc([N+](=O)[O-])ccc21`, the Potency was “inactive”.
In the case of `CC(=O)N1CCCc2ccc(NS(=O)(=O)c3ccc(F)cc3F)cc21`, the Potency is reported as “inactive”.
With `Cc1cccc(NS(=O)(=O)c2ccc([N+](=O)[O-])cc2)n1` the Potency was “inactive”.
In the case of `O=C(c1ccc(Cl)c(Cl)c1)N1CCCC1`, the Potency is reported as “inactive”.
`CN(C)S(=O)(=O)c1cccc(NC(=O)COc2ccc3ccccc3c2)c1` was tested, and the Potency was 6.01 µM (active).
`Cn1c(=O)[nH]c(=O)c2c1nc(CN1CCN(c3ccccc3F)CC1)n2CCc1ccccc1` was tested, and the Potency was “inactive”.
In the case of `COC(=O)c1cc(S(=O)(=O)N2CCN(c3cc(Cl)ccc3C)CC2)c[nH]1`, the Potency is reported as “inactive”.
For `COC(=O)c1cc(NC(=O)c2cnc(SC)nc2-c2ccccc2)cc(C(=O)OC)c1`, the Potency was “inactive”.
With `CCOc1ccc(NC(=S)N2CCC(NC(=O)c3ccccc3)CC2)cc1` the Potency was “inactive”.
`O=C(Cn1nnc2ccccc2c1=O)Nc1cc(C(F)(F)F)ccc1N1CCOCC1` was tested, and the Potency was “inactive”.
For `CCOc1ccc2nc(N(CCN(C)C)C(=O)c3ccc4ccccc4c3)sc2c1`, the Potency was “inactive”.
With `Cc1ccc2nc(C)cc(N/N=C/c3ccc(F)cc3)c2c1` the Potency was “inactive”.
For `COc1ccc(-c2nnc3n2CCCCC3)cc1`, the Potency was “inactive”.
For `CCOc1ccccc1NC(=O)c1ccc2c(c1)CCN2S(=O)(=O)c1ccc(C)cc1`, the Potency was “inactive”.
For `Fc1ccc2nc(Nc3nc4c(s3)CCCC4)sc2c1`, the Potency was 3.01 µM (active).
In the case of `O=C(CNC(=O)c1cccnc1)N/N=C/c1cc(Br)c(O)c(Br)c1`, the Potency is reported as “inactive”.
For `Cc1nn(C(=O)c2c(F)cccc2F)c(C)c1S(=O)(=O)N1CCOCC1`, the Potency was “inactive”.
With `O=C(CSC(=S)N1CCOCC1)c1cc(Br)cc(Br)c1O` the Potency was “inactive”.
`CC(C)c1nc2cc(C(=O)NC(C)c3cnn(C)c3)ccc2o1` (centres undefined) was tested, and the Potency was “inactive”.
`CCOC(=O)c1ccc(NC(=O)CCS(=O)(=O)c2ccc(C)cc2)cc1` was tested, and the Potency was “inactive”.
In the case of `CC(=O)NC(CC(=O)Nc1nc(-c2ccccc2)c(C(C)=O)s1)c1ccccc1` (centres undefined), the Potency is reported as “inactive”.
For `CC1CCN(CC(=O)c2c[nH]c3ccccc23)CC1`, the Potency was “inactive”.
`Cc1ccc(S(=O)(=O)c2nc(NCCCn3ccnc3)sc2Cl)cc1` was tested, and the Potency was “inactive”.
For `Cc1ccc(NC(=O)COc2ccc(/C=C3/NC(=O)NC3=O)cc2)cc1`, the Potency was “inactive”.
For `COc1cccc(C(=O)N2CCC(n3nccc3NC(=O)C3CCOC3)CC2)c1` (centres undefined), the Potency was “inactive”.
In the case of `O=C(c1cccs1)c1cn(CCOc2ccc(Cl)cc2)c2ccccc12`, the Potency is reported as “inactive”.
`CC(C)c1ccc(NC(=O)Cn2c3ncccc3c(=O)n2-c2ccccc2)cc1` was tested, and the Potency was “inactive”.
`CCNc1nc(-c2cc3ccccc3o2)cs1` was tested, and the Potency was 0.601 µM (active).
For `O=C(CN1c2ccccc2S(=O)(=O)c2ccccc21)Nc1cccc(C(F)(F)F)c1`, the Potency was “inactive”.
`Cc1ccc(S(=O)(=O)N2CC(O)C[C@H]2C(=O)OCC(=O)Nc2ccc(N3CCOCC3)cc2)cc1C` (some centres undefined) was tested, and the Potency was “inactive”.
With `CCCCC(=O)OC1=CN(Cc2ccccc2)S(=O)(=O)c2ccccc21` the Potency was “inactive”.
For `O=C(OCc1ccccc1F)c1ccc2c(c1)OCCO2`, the Potency was 6.01 µM (active).
For `CC1=C(C(=O)N2CCN(c3cccc(C(F)(F)F)c3)CC2)C2(CCCCC2)OC1=O`, the Potency was “inactive”.
With `CN(C)c1ccc(/C=N/NC(=O)c2ccc(Cn3cc(Br)cn3)o2)cc1` the Potency was 9.53 µM (active).
In the case of `COc1ccc2oc(N)c(C=O)c(=O)c2c1`, the Potency is reported as “inactive”.
With `CCOc1cccc2cc(C(=O)OCC(=O)Nc3c(C)cccc3CC)c(=O)oc12` the Potency was 15.1 µM (active).
In the case of `COc1ccc(-c2cn3c(n2)sc2cc(C(=O)Nc4ccc(F)cc4)ccc23)cc1`, the Potency is reported as “inactive”.
In the case of `Cc1ccc2sc(N(Cc3cccnc3)C(=O)C3COc4ccccc4O3)nc2c1C` (centres undefined), the Potency is reported as “inactive”.
`CC(C)(C)c1ccc(SCCc2ccncc2)cc1` was tested, and the Potency was 26.9 µM (active).
In the case of `COc1ccc(NC(=O)CSc2nc3ccccc3[nH]2)cc1`, the Potency is reported as “inactive”.
`O=C(COc1ccccc1F)OCc1cc(=O)n2nc(C3CCCCC3)sc2n1` was tested, and the Potency was “inactive”.
`CC(=O)Nc1ccc(C(=O)/C=C/c2ccc[nH]2)cc1` was tested, and the Potency was 8.49 µM (active).
`CCS(=O)(=O)Nc1cccc(-c2cc(-c3ccccc3)c3cc(C)ccc3n2)c1` was tested, and the Potency was “inactive”.
For `CCOc1cc(-c2nnc(SCC(=O)NC3CCCC3)nc2-c2ccc(OC)c(OCC)c2)ccc1OC`, the Potency was “inactive”.
In the case of `COc1cccc(CNC(=O)COC(=O)CN2C(=O)NC3(CCCCC3C)C2=O)c1` (centres undefined), the Potency is reported as “inactive”.
With `COc1ccc(CNC(=O)c2ccc(Br)s2)cc1OC` the Potency was “inactive”.
For `O=C(COC(=O)c1cccs1)NCc1cccs1`, the Potency was “inactive”.
`CC1CC(C)CN(CCC(=O)Nc2ccc3c(c2)CCC3)C1` (centres undefined) was tested, and the Potency was “inactive”.
In the case of `Cc1nc(Cl)cc(N/N=C/c2ccccc2)n1`, the Potency is reported as 16.9 µM (active).
With `CC(C)COc1ccc(C(=O)OCC(=O)NCCC2=CCCCC2)cc1` the Potency was “inactive”.
With `CCn1c(Cc2ccc(OC)cc2)nnc1SCC(=O)Nc1ccc(N2CCOCC2)cc1` the Potency was 23.9 µM (active).
In the case of `COc1cccc(N(C(=O)c2snc(C(N)=O)c2N)C(C(=O)NCC2CCCO2)c2c[nH]c3ccccc23)c1` (centres undefined), the Potency is reported as “inactive”.
With `CN(CC(=O)Nc1ccccc1C(F)(F)F)C(=O)Cc1ccccc1F` the Potency was “inactive”.
`Cc1cccc(-c2nc(SCC(=O)Nc3cc(C)on3)c3c(=O)n(C)c(=O)n(C)c3n2)c1` was tested, and the Potency was “inactive”.
For `CN(C)c1cc[n+](Cc2ccccc2)cc1`, the Potency was “inactive”.
In the case of `Nc1ncc(S(=O)(=O)Nc2ccc(OC(F)(F)F)cc2)cn1`, the Potency is reported as “inactive”.
With `Cc1ccc(Cn2c(C)c3cnn(CC(=O)NCc4ccccc4)c(=O)c3c2C)cc1` the Potency was “inactive”.
In the case of `COc1cccc(CNc2nccn(-c3ccc(OC)c(OC)c3)c2=O)c1`, the Potency is reported as “inactive”.
